LASV entry inh: qHTS for Inhibitors of binding or entry into cells for Lassa Virus. AID 540256, 2011. Potency, µM (doses to about 37.9 µM), for inactives: top-dose activity change, negative = inhibition, usual class: inhibitors. Lassa virus pseudotype entry inhibition, cell reporter. 1.2% of 300,000 active; calls by dose curve; tested in HEK293 cells; note: potency is the fitted concentration of half-maximal effect; nearly all actives have a fitted effect of over 50% in size
HCMV inh: qHTS Assay for inhibitors of the human cytomegalovirus (HCMV); HFF cells, HCMV-luciferase reporter, 72 h; active compounds read low; activity change, negative = inhibition, % at 57.5 µM; 4.5% of 410,000 active; AID 1259415, 2018; in the data active = activity change below about -60%; inconclusive = no clear call, values can overlap the other calls; inactive = above about -39%
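Cell-based, HFFs, 1000 cells/well, 16 h 37C; cpds in DMSO + HCMV-luc, MOI 1 PFU/cell; 72 h 37C; OneGlo luminescence after 5 min RT; norm. to buffer vs Salinomycin 10uM.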
FMDV inh: High Throughput Screening for Foot and Mouth Disease Virus Antivirals | FMDV antiviral cell-based qHTS | Potency, µM (series often up to 57.9 µM), for the others: top-dose activity change, negative = inhibition, usual class: inhibitors | 1.2% of 410,000 active | AID 1159524, 2015; calls by dose curve; tested in HEK293T cells; note: read-out not given here; potency is the fitted concentration of half-maximal effect; nearly all actives have a fitted effect of over 45% in size
MARV entry inh: qHTS for inhibitors of binding or entry into cells for Marburg Virus. Marburg virus pseudotyped entry inhibition, cell reporter. Potency, µM (titrated, usually from 37.8 µM), without a hit: at the top dose activity change, negative = inhibition, actives largely listed as inhibitors. 1.8% of 300,000 active. AID 540276, 2011; calls by dose curve; tested in HEK293 cells; note: potency is the fitted concentration of half-maximal effect
Active calls of the source: *; ? = inconclusive; nt = no result shown; [ ] = dose if it differs, or a comment. Rows were chosen to be rich in hits. Some 6.2% of all compounds tested hit in one or more screens of this group. % is set by controls: 0 for no effect and ±100 for the full control effect.

SMILES | LASV entry inh | HCMV inh | FMDV inh | MARV entry inh
CN(C(=O)c1ccccc1)c1nc2ccccc2s1 | ? | 64 | -59% | 8.9µM*
O=C(OC1Cc2c(O)cc(O)cc2OC1c1cc(O)c(=O)c2c(O)c(O)cc(C3Oc4cc(O)cc(O)c4CC3OC(=O)c3cc(O)c(O)c(O)c3)c2c1)c1cc(O)c(O)c(O)c1 (stereo unspecified) | nt | nt | -7% | nt
Cc1cccc(C(=O)N2CCC(=O)N(C(COCc3ccccc3)Cc3ccccc3)CC2)c1 (stereo unspecified) | 5.8µM* | -20 | 0% | 1%
COc1cc(F)ccc1Oc1cccc2c1S(=O)(=O)N([C@H](C)c1ccccc1)C[C@@H](COCc1ccccc1)O2 | nt | -23 | nt | nt
Cc1ncc2c(c1CNC(=O)c1ccc3c(c1)OCO3)CCN(C(=O)/C=C/c1ccc(Cl)cc1)C2 | nt | nt | -11% | nt
CC(C)c1ccc(NC(=S)NC2CCN(Cc3ccccc3)CC2)cc1 | 18µM* | -27 | -7% | ?
CCc1ccc(OC(C)C(=O)Nc2c(C(=O)c3ccccc3)oc3ccccc23)cc1 (stereo unspecified) | -6%[46.1 µM] | -8 | -21% | ?
OC1(c2cccnc2)CCN(Cc2ccc3c(c2)CN(Cc2cc(F)ccc2F)CCO3)CC1 | nt | nt | -18% | nt
CC12C(=O)N(c3ccc(C(=O)N4CCOCC4)cc3)C(=O)C1C1c3ccccc3C2c2ccccc21 (stereo unspecified) | 12% | -101* | nt | 20%
O=C(O)CN1C(=O)COc2ccc(S(=O)(=O)N3CCCCCC3)cc21 | nt | -61* | -15% | nt
Cc1ccc(C(=O)N/C(=C\c2ccc(-c3cccc([N+](=O)[O-])c3)o2)C(=O)NCCCN2CCOCC2)cc1 | nt | -62* | -22% | nt
COc1cccc(Nc2nccc3[nH]c(-c4cccc(F)c4)cc23)c1 | nt | -21 | nt | nt
Cc1cc(O)ccc1-c1cc(C(=O)NCc2ccc(F)cc2)[nH]n1 | nt | 32 | 18% | nt
CC(C)(C)c1ccc(-c2nnc(-c3ccccc3NC(=O)c3cccc(C(F)(F)F)c3)o2)cc1 | 5%[46.1 µM] | 3 | -9% | -4%[46.1 µM]
O=C(N/N=C/c1ccccc1O)C1CC(=O)N(c2ccc(Cl)cc2)C1 (stereo unspecified) | nt | -79* | -9% | nt
CCCc1c(-c2cccc(F)c2)ncn1Cc1ccccc1OC | nt | -16 | -1% | nt
COc1cc2c(cc1OC)CSC1C(=O)N(C)C(SC2)C(=O)N1C | nt | nt | nt | -4%[14.2 µM]
COc1ccccc1-c1cc2nc(-c3ccccc3)cc(N3CCN(C(=O)c4ccco4)CC3)n2n1 | nt | -100* | 4.5µM* | nt
CC(C)CC(COCc1ccc(Cl)cc1)N1CCN(C(=O)c2ccc(Cl)cc2Cl)CCC1=O (stereo unspecified) | 15µM* | 2 | -16% | ?
COc1ccccc1C(=O)Nc1ccc(S(=O)(=O)Nc2nc(C)cc(C)n2)cc1 | -4%[46.1 µM] | 0 | 0% | -3%[46.1 µM]
c1ccc(Oc2ccccc2-c2cc(NCCc3cccnc3)n3nccc3n2)cc1 | nt | 26 | 0% | nt
O=C(CNc1cccc(F)c1)Nc1cccc(S(=O)(=O)N2CCCCC2)c1 | -9% | 4 | 17% | 1%[46.1 µM]
CCOC(=O)c1ccc(NC(=O)c2ccc(C)c(S(=O)(=O)N3CCOCC3)c2)cc1 | ? | ? | 14µM* | 2.8µM*
Clc1cccc(N2CCN(c3c4c(nc5nncn35)CCC4)CC2)c1 | 9%[46.1 µM] | -65* | 22µM* | ?
O=C(Nc1ccc2c(c1)CCC2)C1CCN(c2c3c(nc4ncnn24)CCC3)CC1 | ? | -101* | ? | ?
SMILES | LASV entry inh | HCMV inh | FMDV inh | MARV entry inh
CCOC(=O)C1=C(CS(=O)(=O)c2ccc(F)cc2)NC(=O)NC1c1ccc(OCC)c(OC)c1 (stereo unspecified) | 0%[46.1 µM] | -16 | -5% | 17%[46.1 µM]
Cn1ncc(Cl)c1C(=O)N1CCN(C23CC4CC(CC(C4)C2)C3)CC1 | ? | -77* | -23% | 9%
CCC(C(=O)Nc1nc(C)c(C(=O)OC)s1)c1ccccc1 (stereo unspecified) | 21%[46.1 µM] | 4 | -19% | -11%[46.1 µM]
Cc1ccc(CN2CCSc3ccc(C(=O)Nc4ccc(C)cc4)cc32)cc1 | 6%[46.1 µM] | 72 | 38% | ?
COC(=O)C1=C(CN2CCc3ccccc32)NC(=O)NC1c1cc(C)ccc1C (stereo unspecified) | ? | 47 | -3% | -28%
COc1ccc(OCc2nn3c(Cn4cnc5ccccc54)nnc3s2)cc1 | -24% | -68* | ? | ?
CCC(=O)Nc1cccc(C(=O)/C=C/c2cc(Br)ccc2OC)c1 | 11µM* | -104* | 8.9µM* | ?
CCN1C(=NCc2ccccc2)NC(c2cccc(C(F)(F)F)c2)C(C(=O)OC)=C1C (stereo unspecified) | nt | nt | nt | -22%[14.2 µM]
CCCCCCCn1ccc(=N)cc1 | ? | -91* | ? | ?
COc1nc(-c2ccc(C)cc2)ccc1-c1noc(-c2cccnc2)n1 | 8% | 0 | -15% | 7%
COc1ccc(C(=O)/C=C/C(=O)N(Cc2ccccc2)C(C(=O)NC2CCCCC2)c2ccncc2)c(O)c1 (stereo unspecified) | ? | ? | -12% | ?
Cc1ccc(-n2ncc3c(SCc4cccnc4)ncnc32)c(C)c1 | 2.8µM* | -84* | -27% | ?
CCOc1cc(Br)c(COc2ccc(C)nc2[N+](=O)[O-])cc1OCC | ? | -90* | -20% | ?
Cn1c(NC(=O)C[n+]2cc(-c3ccc(Cl)cc3)n3c2CCC3)cc(=O)n(C)c1=O | 5% | -77* | 5% | -16%
Cc1nn(Cc2ccc(Cl)cc2Cl)c(C)c1NC(=O)c1ccc(COc2cc(Cl)ccc2Cl)o1 | -17% | -40 | ? | ?
Cc1cc(-c2nc3ccccc3s2)ccc1N | 3.5µM* | -3 | -73% | ?
Cc1ccc(/C=N/NC(=O)c2c(C)nc3ccc(Br)cn23)cc1 | nt | -30 | 16% | nt
C=C1CC(COc2cc(=O)oc3ccccc23)(c2ccccc2)OC1=O (stereo unspecified) | -19% | 216 | 14µM* | ?
CCOc1ccccc1NC(=O)C(c1ccccc1)N1Cc2ccccc2C1=O (stereo unspecified) | -12%[46.1 µM] | -12 | 38% | nt
COc1ccc(COC(=O)C2=C(C)NC(=O)NC2c2ccc(F)cc2)cc1 (stereo unspecified) | ? | -75* | 25µM* | ?
COc1ccc(C(=O)C[n+]2cccc3cc(OC)ccc32)cc1 | -11% | -66* | -11% | -14%
CN1[C@@H]2CC(OC(=O)[C@@H](CO)c3ccccc3)C[C@H]1[C@H]1O[C@H]12 (stereo partly specified) | nt | nt | nt | -11%[46.1 µM]
COc1ccc(C2Nc3ccccc3C(=O)N2Cc2ccco2)cc1COc1ccc([N+](=O)[O-])cc1 (stereo unspecified) | ? | -35 | -17% | ?
O=C(NCc1ccc(F)cc1)C(c1ccccc1)c1ccccc1 | nt | -11 | -7% | nt
N#C/C(=C\c1ccccn1)c1ccccn1 | ? | -74* | 10% | ?
SMILES | LASV entry inh | HCMV inh | FMDV inh | MARV entry inh
N#Cc1c(C#N)c(SSc2c(C#N)c(C#N)c(N)n2-c2ccccc2)n(-c2ccccc2)c1N | 21% | -4 | 40µM* | ?
COc1ccc(NC(=O)c2cccc(Oc3ccccc3)c2)cn1 | ? | ? | 11% | 7.9µM*
COc1ccc(OC)c(CCNC(=O)C(C)n2nc(C)c3c(C)n(-c4ccccc4)nc3c2=O)c1 (stereo unspecified) | -22%[46.1 µM] | -10 | -8% | ?
CC(Nc1ccnc2cc(Cl)ccc12)c1ccc(S(N)(=O)=O)cc1 (stereo unspecified) | ? | 14 | -14% | -2%[46.1 µM]
CN=c1scc(-c2ccccc2F)n1/N=C/c1ccc(O)c(O)c1O | ? | -78* | 3.5µM* | ?
CCOC(=O)N1CCN(C(=O)c2ccc(OCC)cc2)CC1 | -26% | -15 | 12% | 21%[46.1 µM]
Clc1cccc(C[n+]2cc(-c3ccccc3)n3c2CCC3)c1 | 3% | -70* | -5% | ?
O=S(=O)(NCC1CC1)c1cc(Cl)cc(Cl)c1 | 10%[46.1 µM] | -65* | 37% | -18%[46.1 µM]

Screening results: PubChem, National Center for Advancing Translational Sciences (NCATS)
